Test results published in article PMC9911399, “Two distinct binding modes provide the RNA-binding protein RbFox with extraordinary sequence specificity”.
Where a chain is given by its changes, count along the chain named. Whole data set: some 16,000 sequences, median “ka relative to ugcaugu” near 0.0091, cut for the highest 2% near 0.032. This is one part of a sample in which the highest values are shown more often than they occur.

T1: RBFOX1 RRM (Homo sapiens, UniProt Q9NWB1 109-208)
T1 sequence: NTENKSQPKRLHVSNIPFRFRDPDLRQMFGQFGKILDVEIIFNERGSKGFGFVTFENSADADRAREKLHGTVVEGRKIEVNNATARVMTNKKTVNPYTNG

B1: GAGCAGA (DNA:RNA)
RNA: GGGAGACCGGAAUUCAGAUUGUCCGAGCAGAUUAAAUCCCGUCGUAGCCACCA
DNA 1: CAATCTGAATTCCGGTCTCCC
DNA 2: TGGTGGCTACGACGGGATT
B2: GAGCACC (DNA:RNA)
RNA: B1 RNA with G30C, A31C
DNA 1: CAATCTGAATTCCGGTCTCCC
DNA 2: TGGTGGCTACGACGGGATT
B3: GAGCAUG (DNA:RNA)
RNA: B1 RNA with G30U, A31G
DNA 1: CAATCTGAATTCCGGTCTCCC
DNA 2: TGGTGGCTACGACGGGATT
B4: GAGCACG (DNA:RNA)
RNA: B1 RNA with G30C, A31G
DNA 1: CAATCTGAATTCCGGTCTCCC
DNA 2: TGGTGGCTACGACGGGATT
B5: GAGCAUC (DNA:RNA)
RNA: B1 RNA with G30U, A31C
DNA 1: CAATCTGAATTCCGGTCTCCC
DNA 2: TGGTGGCTACGACGGGATT
B6: GAGAGCA (DNA:RNA)
RNA: B1 RNA with C28A, A29G, G30C
DNA 1: CAATCTGAATTCCGGTCTCCC
DNA 2: TGGTGGCTACGACGGGATT
B7: UUGCUAA (DNA:RNA)
RNA: B1 RNA with G25U, A26U, A29U, G30A
DNA 1: CAATCTGAATTCCGGTCTCCC
DNA 2: TGGTGGCTACGACGGGATT
B8: CGACAAG (DNA:RNA)
RNA: B1 RNA with G25C, A26G, G27A, G30A, A31G
DNA 1: CAATCTGAATTCCGGTCTCCC
DNA 2: TGGTGGCTACGACGGGATT
B9: CCAUGCU (DNA:RNA)
RNA: GGGAGACCGGAAUUCAGAUUGUCCCCAUGCUUUAAAUCCCGUCGUAGCCACCA
DNA 1: CAATCTGAATTCCGGTCTCCC
DNA 2: TGGTGGCTACGACGGGATT
B10: AUGCACG (DNA:RNA)
RNA: B1 RNA with G25A, A26U, G30C, A31G
DNA 1: CAATCTGAATTCCGGTCTCCC
DNA 2: TGGTGGCTACGACGGGATT
B11: AUCCACG (DNA:RNA)
RNA: B1 RNA with G25A, A26U, G27C, G30C, A31G
DNA 1: CAATCTGAATTCCGGTCTCCC
DNA 2: TGGTGGCTACGACGGGATT
B12: UUGCACC (DNA:RNA)
RNA: B1 RNA with G25U, A26U, G30C, A31C
DNA 1: CAATCTGAATTCCGGTCTCCC
DNA 2: TGGTGGCTACGACGGGATT
B13: UAGCACG (DNA:RNA)
RNA: B1 RNA with G25U, G30C, A31G
DNA 1: CAATCTGAATTCCGGTCTCCC
DNA 2: TGGTGGCTACGACGGGATT
B14: UAGCACC (DNA:RNA)
RNA: B1 RNA with G25U, G30C, A31C
DNA 1: CAATCTGAATTCCGGTCTCCC
DNA 2: TGGTGGCTACGACGGGATT
B15: UACCACG (DNA:RNA)
RNA: B1 RNA with G25U, G27C, G30C, A31G
DNA 1: CAATCTGAATTCCGGTCTCCC
DNA 2: TGGTGGCTACGACGGGATT
B16: UUGCAGA (DNA:RNA)
RNA: B1 RNA with G25U, A26U
DNA 1: CAATCTGAATTCCGGTCTCCC
DNA 2: TGGTGGCTACGACGGGATT
B17: AUGCAUG (DNA:RNA)
RNA: B1 RNA with G25A, A26U, G30U, A31G
DNA 1: CAATCTGAATTCCGGTCTCCC
DNA 2: TGGTGGCTACGACGGGATT
B18: AUGCAUC (DNA:RNA)
RNA: B1 RNA with G25A, A26U, G30U, A31C
DNA 1: CAATCTGAATTCCGGTCTCCC
DNA 2: TGGTGGCTACGACGGGATT
B19: UUGCACG (DNA:RNA)
RNA: B1 RNA with G25U, A26U, G30C, A31G
DNA 1: CAATCTGAATTCCGGTCTCCC
DNA 2: TGGTGGCTACGACGGGATT
B20: AUGCACC (DNA:RNA)
RNA: B1 RNA with G25A, A26U, G30C, A31C
DNA 1: CAATCTGAATTCCGGTCTCCC
DNA 2: TGGTGGCTACGACGGGATT
B21: AUGCAUA (DNA:RNA)
RNA: B1 RNA with G25A, A26U, G30U
DNA 1: CAATCTGAATTCCGGTCTCCC
DNA 2: TGGTGGCTACGACGGGATT
B22: GUCCCAA (DNA:RNA)
RNA: B1 RNA with A26U, G27C, A29C, G30A
DNA 1: CAATCTGAATTCCGGTCTCCC
DNA 2: TGGTGGCTACGACGGGATT
B23: CAUUACG (DNA:RNA)
RNA: B9 RNA with C26A, A27U, G29A, U31G
DNA 1: CAATCTGAATTCCGGTCTCCC
DNA 2: TGGTGGCTACGACGGGATT
B24: UCACUCG (DNA:RNA)
RNA: B9 RNA with C25U, U28C, G29U, U31G
DNA 1: CAATCTGAATTCCGGTCTCCC
DNA 2: TGGTGGCTACGACGGGATT
B25: GUGCACG (DNA:RNA)
RNA: B1 RNA with A26U, G30C, A31G
DNA 1: CAATCTGAATTCCGGTCTCCC
DNA 2: TGGTGGCTACGACGGGATT
B26: GUGCACC (DNA:RNA)
RNA: B1 RNA with A26U, G30C, A31C
DNA 1: CAATCTGAATTCCGGTCTCCC
DNA 2: TGGTGGCTACGACGGGATT
B27: ACGUGCG (DNA:RNA)
RNA: B9 RNA with C25A, A27G, U31G
DNA 1: CAATCTGAATTCCGGTCTCCC
DNA 2: TGGTGGCTACGACGGGATT
B28: AGGUCUC (DNA:RNA)
RNA: B9 RNA with C25A, C26G, A27G, G29C, C30U, U31C
DNA 1: CAATCTGAATTCCGGTCTCCC
DNA 2: TGGTGGCTACGACGGGATT

What follows are binders tested against T1, RBFOX1 RRM (assay: EMSA; HiTS-Eq, 1 nM pool, 10 min; buffer printed only for the single-RNA assays: 10 mM Tris pH 7.5, 150 mM NaCl, 3.4 mM EDTA, 0.001% NP-40, 30 C). Conditions: tags: His6 N-terminal (pET28a); label: 5' 32P.
Summary of the method: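 Purified RbFox RRM, wild type or mutant, was incubated for 10 min in 50 µL with 1 nM of a 5′-radiolabelled RNA pool carrying 7 randomized nucleotides, whose flanks were annealed to DNA oligonucleotides, over a series of increasing protein concentrations. Unbound RNA was resolved on 8% native PAGE, cut out, reverse-transcribed, barcoded by PCR and sequenced on an Illumina HiSeq 2500. Relative association constants were derived from changes in read counts for each RNA species versus the control reaction and normalised to the cognate motif.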

Binder	binding signal
B1	0.0147 KA relative to UGCAUGU
B2	0.00895 KA relative to UGCAUGU
B3	0.713 KA relative to UGCAUGU
B4	0.0394 KA relative to UGCAUGU
B5	0.018 KA relative to UGCAUGU
B6	0.0187 KA relative to UGCAUGU
B7	0.00861 KA relative to UGCAUGU
B8	0.00637 KA relative to UGCAUGU
B9	0.00802 KA relative to UGCAUGU
B10	0.361 KA relative to UGCAUGU
B11	0.0022 KA relative to UGCAUGU
B12	0.0149 KA relative to UGCAUGU
B13	0.0464 KA relative to UGCAUGU
B14	0.0118 KA relative to UGCAUGU
B15	0.00532 KA relative to UGCAUGU
B16	0.018 KA relative to UGCAUGU
B17	0.911 KA relative to UGCAUGU
B18	0.015 KA relative to UGCAUGU
B19	0.692 KA relative to UGCAUGU
B20	0.0115 KA relative to UGCAUGU
B21	0.00891 KA relative to UGCAUGU
B22	0.00597 KA relative to UGCAUGU
B23	0.00857 KA relative to UGCAUGU
B24	0.00518 KA relative to UGCAUGU
B25	0.62 KA relative to UGCAUGU
B26	0.0178 KA relative to UGCAUGU
B27	0.0166 KA relative to UGCAUGU
B28	0.0131 KA relative to UGCAUGU
